Measured values taken from PubChem BioAssay AID1159580 (chemical genetic matrix, 2015).
Values joined by “and” are separate entries in the source; they are usually repeats but may differ in a detail not shown here. Equal entries are not always repeated. Among all 5,500 compounds or so, about 2,000 (36%) were called active. Another 18% or so got no clear call; they are omitted. No stated cut-off is given here; in the data, active means normalized growth mostly below about 0.91 (no sharp cut-off); inconclusive means no clear call, values can overlap the other calls; inactive means mostly above about 0.92. The list shows a part of the results.

Assay: chemical genetic growth profiling, strain panel (AID 1159580);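 further: tested at 20 µM; growth read once vehicle control cultures reached saturation at 30 °C; 1 = growth at the plate median or of vehicle wells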
Details: S. cerevisiae deletion strains, growth OD

Measured: normalized growth

COc1nc(NC(C)C)nc(NC(C)C)n1
inactive: locus YAL013W, strain DEP1, stronger effect = lower value 1.01 | locus YAL021C, strain ccr4, stronger effect = lower value 0.991 | locus YAL026C, strain drs2, stronger effect = lower value 1.04 | locus YAL030W, strain snc1, stronger effect = lower value 1.02 | locus YBL061C, strain skt5, stronger effect = lower value 1.03 | locus YBR009C, strain hhf1, stronger effect = lower value 1.06 | locus YBR021W, strain FUR4, stronger effect = lower value 1.04 | locus YBR023C, strain chs3, stronger effect = lower value 1.03 | locus YBR171W, strain sec66, stronger effect = lower value 1.02 | locus YBR229C, strain ROT2, stronger effect = lower value 0.999 | locus YBR231C, strain swc5, stronger effect = lower value 1.02 | locus YBR279W, strain paf1, stronger effect = lower value 1.01 | locus YCL011C, strain gbp2, stronger effect = lower value 1.02 | locus YCL016C, strain dcc1, stronger effect = lower value 1.01 | locus YCL029C, strain bik1, stronger effect = lower value 1.02 | locus YCL069W, strain vba3, stronger effect = lower value 1.01 | locus YCR088W, strain abp1, stronger effect = lower value 1.02 | locus YDL005C, strain med2, stronger effect = lower value 1.02 | locus YDL035C, strain GPR1, stronger effect = lower value 1.02 | locus YDL040C, strain nat1, stronger effect = lower value 1 | locus YDL074C, strain BRE1, stronger effect = lower value 1.05 | locus YDL101C, strain DUN1, stronger effect = lower value 1.02 | locus YDL134C, strain PPH21, stronger effect = lower value 1 | locus YDL185W, strain tfp1, stronger effect = lower value 1.03 | locus YDL192W, strain arf1, stronger effect = lower value 1.03 | locus YDR001C, strain nth1, stronger effect = lower value 1.02 | locus YDR069C, strain doa4, stronger effect = lower value 1.02 | locus YDR101C, strain arx1, stronger effect = lower value 1.01 | locus YDR137W, strain rgp1, stronger effect = lower value 1.02 | locus YDR150W, strain NUM1, stronger effect = lower value 1.01 | locus YDR159W, strain sac3, stronger effect = lower value 1.07 | locus YDR162C, strain NBP2, stronger effect = lower value 1.01 | locus YDR195W, strain ref2 0.995 | locus YDR297W, strain sur2, stronger effect = lower value 1.03 | locus YDR318W, strain mcm21, stronger effect = lower value 1.02 | locus YDR334W, strain swr1, stronger effect = lower value 1.01 | locus YDR335W, strain msn5, stronger effect = lower value 1.01 | locus YDR388W, stronger effect = lower value 1.03 | locus YDR392W, strain spt3, stronger effect = lower value 1.01 | locus YDR502C, strain sam2, stronger effect = lower value 1.02 | locus YEL003W, strain gim4, stronger effect = lower value 1.02 | locus YEL037C, strain rad23, stronger effect = lower value 1.02 | locus YEL061C, strain CIN8 (second series), stronger effect = lower value 1.03 | locus YEL061C, strain CIN8, stronger effect = lower value 1 | locus YER015W, strain faa2, stronger effect = lower value 1.02 | locus YER016W, strain bim1, stronger effect = lower value 1.01 | locus YER110C, stronger effect = lower value 1.02 | locus YER111C, strain swi4, stronger effect = lower value 1.02 | locus YER155C, strain BEM2 (second series), stronger effect = lower value 1.03 | locus YER155C, strain BEM2, stronger effect = lower value 1.01 | locus YER167W, strain BCK2, stronger effect = lower value 1.01 | locus YFR010W, strain ubp6, stronger effect = lower value 1.03 | locus YGL078C, strain dbp3, stronger effect = lower value 1.01 | locus YGL086W, strain mad1, stronger effect = lower value 1.01 | locus YGL167C, strain pmr1, stronger effect = lower value 1.02 | locus YGL173C, strain kem1, stronger effect = lower value 1.04 | locus YGL227W, strain vid30, stronger effect = lower value 1.04 | locus YGL240W, strain doc1, stronger effect = lower value 1.02 | locus YGL248W, strain PDE1, stronger effect = lower value 1.01 | locus YGL253W, strain hxk2, stronger effect = lower value 1.03 | locus YGR078C, strain PAC10, stronger effect = lower value 1.02 | locus YGR135W, strain pre9, stronger effect = lower value 1.02 | locus YGR229C, strain SMI1, stronger effect = lower value 1.02 | locus YGR252W, strain gcn5, stronger effect = lower value 1.05 | locus YHR013C, strain ard1, stronger effect = lower value 1.03 | locus YHR027C, strain rpn1, stronger effect = lower value 1.03 | locus YHR030C, strain SLT2, stronger effect = lower value 1.01 and 1.07 | locus YHR079C, strain IRE1 (second series), stronger effect = lower value 1.02 | locus YHR079C, strain IRE1, stronger effect = lower value 1.03 | locus YHR094C, strain hxt1, stronger effect = lower value 1.01 | locus YHR129C, strain ARP1, stronger effect = lower value 1.01 | locus YHR142W, strain chs7, stronger effect = lower value 1.04 | locus YHR200W, strain rpn10, stronger effect = lower value 1.01 | locus YIL066C, strain RNR3, stronger effect = lower value 1.02 | locus YIL073C, strain SPO22, stronger effect = lower value 1.08 | locus YIL125W, strain kgd1, stronger effect = lower value 1.01 | locus YIR030C, strain dcg1, stronger effect = lower value 1.01 | locus YJL092W, strain hpr5, stronger effect = lower value 1.02 | locus YJL095W, strain BCK1 (second series), stronger effect = lower value 1.04 | locus YJL095W, strain BCK1, stronger effect = lower value 1.01 and 1.06 | locus YJL115W, strain asf1, stronger effect = lower value 1.02 | locus YJL129C, strain trk1, stronger effect = lower value 1.02 | locus YJL134W, strain LCB3, stronger effect = lower value 1.01 | locus YJL154C, strain vps35, stronger effect = lower value 1.01 | locus YJL164C, strain tpk1, stronger effect = lower value 1.01 | locus YJL166W, strain qcr8, stronger effect = lower value 1.03 | locus YJL168C, strain set2, stronger effect = lower value 1.02 | locus YJL187C, strain SWE1 (second series), stronger effect = lower value 1.01 | locus YJL187C, strain SWE1, stronger effect = lower value 1 | locus YJR043C, strain POL32, stronger effect = lower value 1.03 | locus YJR066W, strain TOR1, stronger effect = lower value 1
